Here are results for 32 molecules from PubChem BioAssay (Tox21).

Experiment [1] addresses Cytochrome P450 2D6 (Homo sapiens) (UniProt P10635). The experiment can be described thus: Cytochrome P450 Family 2 Subfamily D Member 6 (CYP2D6) small molecule antagonists: luciferase reporter qHTS assay (AID 1671196). Note: nearly all actives have a fitted effect of over 50% in size. In short, it runs like this: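 Inhibition of CYP2D6 was gauged by loss of luminescence, since light produced tracks the luciferin generated from a proluciferin substrate. A 10 min room-temperature preincubation preceded 1 h NADPH-supported turnover.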
A general note: Reporter assays use an easily measured gene product as a stand-in for the process of interest.

Experiment [2] deals with Cytochrome P450 2C19 (Homo sapiens) (UniProt P33261). The experiment can be described thus: Cytochrome P450 Family 2 Subfamily C Member 19 (CYP2C19) small molecule antagonists: luciferase reporter qHTS assay (AID 1671197). Note: nearly all actives have a fitted effect of over 65% in size. A digest of the protocol:
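Inhibition of CYP2C19 was scored from loss of luminescence in a P450-Glo proluciferin substrate assay, NADPH-started and run 1 h at 37C, with ketoconazole as positive control.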

In experiment [3] the target is Cytochrome P450 2C9 (Homo sapiens) (UniProt P11712). The experiment can be described thus: Cytochrome P450 Family 2 Subfamily C Member 9 (CYP2C9) small molecule antagonists: luciferase reporter qHTS assay (AID 1671198). Note: nearly all actives have a fitted effect of over 50% in size. A digest of the protocol: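 Enzyme-substrate mix preincubated with compound 10 min at room temperature; reaction started with NADPH regeneration solution, 1 h 37C. Luminescent luciferin product read after 20 min detection reagent.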

Experiment [4] deals with Cytochrome P450 1A2 (Homo sapiens) (UniProt P05177). The experiment can be described thus: Cytochrome P450 Family 1 Subfamily A Member 2 (CYP1A2) small molecule antagonists: luciferase reporter qHTS assay (AID 1671199). Note: nearly all actives have a fitted effect of over 50% in size. In short, it runs like this: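 Signal from luciferin formed by CYP1A2 from a proluciferin substrate is read as luminescence, expressed in relative luminescence units. Compounds sit with enzyme 10 min, NADPH-driven reaction runs 1 h, all at room temperature.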

Experiment [5] deals with Voltage-gated inwardly rectifying potassium channel KCNH2 (Homo sapiens) (UniProt Q12809). The experiment can be described thus: Human Ether-a-go-go-Related Gene (hERG) channel small molecule antagonists: fluorescence cell-based qHTS assay (AID 1671200). Note: nearly all actives have a fitted effect of over 50% in size. In short, it runs like this:
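hERG-U2OS cells plated overnight at 37 C, loaded with FluxOR II dye 1 h at RT in dark; after 10 min, thallium stimulus added. Fluorescence (480/540 nm) read kinetically for 2 min at 1 s intervals.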
A general note: Block of hERG is tested as a sign of cardiac risk.

For experiment [6], the target named is Cytochrome P450 3A4 (Homo sapiens) (UniProt P08684). The experiment can be described thus: Cytochrome P450 Family 3 Subfamily A Member 4 (CYP3A4) small molecule antagonists: luciferase reporter qHTS assay (AID 1671201). Note: nearly all actives have a fitted effect of over 50% in size. A digest of the protocol: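 P450-Glo CYP3A4 luminescent assay: compounds preincubated 10 min at room temperature with enzyme and proluciferin substrate, NADPH regeneration added, 1 h room-temperature reaction, stopped with luciferin detection reagent; luminescence read after 20 min. Ketoconazole positive control.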

Records with an inconclusive call do not appear. A number with no mark means an inactive call. The source made the active and inactive calls. Calls come from the whole dose curve; as a rule, active = well fitted curve in the direction sought with a large enough effect in the repeat runs; inconclusive = weak or mixed curves; inactive = no such curve, though single readings can be large; an effect the other way counts as inactive or inconclusive.
Potency is the fitted concentration of half-maximal effect.

Sequence of Cytochrome P450 1A2 (Homo sapiens) (P05177 whole entry, looked up): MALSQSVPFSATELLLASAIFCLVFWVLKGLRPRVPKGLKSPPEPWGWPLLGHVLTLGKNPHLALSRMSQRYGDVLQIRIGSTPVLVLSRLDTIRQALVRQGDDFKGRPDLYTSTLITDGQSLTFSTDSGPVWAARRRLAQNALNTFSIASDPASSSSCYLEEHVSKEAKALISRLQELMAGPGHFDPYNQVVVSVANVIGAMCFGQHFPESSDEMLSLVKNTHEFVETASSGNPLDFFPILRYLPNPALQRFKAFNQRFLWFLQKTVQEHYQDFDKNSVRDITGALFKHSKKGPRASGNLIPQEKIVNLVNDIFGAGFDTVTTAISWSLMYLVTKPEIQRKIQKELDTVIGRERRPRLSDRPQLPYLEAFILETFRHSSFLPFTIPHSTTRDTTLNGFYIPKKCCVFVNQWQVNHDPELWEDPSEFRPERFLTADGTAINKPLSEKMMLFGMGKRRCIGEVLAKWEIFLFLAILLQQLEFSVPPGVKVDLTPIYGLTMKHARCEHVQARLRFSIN
Sequence of Cytochrome P450 2D6 (Homo sapiens) (P10635 whole entry, looked up): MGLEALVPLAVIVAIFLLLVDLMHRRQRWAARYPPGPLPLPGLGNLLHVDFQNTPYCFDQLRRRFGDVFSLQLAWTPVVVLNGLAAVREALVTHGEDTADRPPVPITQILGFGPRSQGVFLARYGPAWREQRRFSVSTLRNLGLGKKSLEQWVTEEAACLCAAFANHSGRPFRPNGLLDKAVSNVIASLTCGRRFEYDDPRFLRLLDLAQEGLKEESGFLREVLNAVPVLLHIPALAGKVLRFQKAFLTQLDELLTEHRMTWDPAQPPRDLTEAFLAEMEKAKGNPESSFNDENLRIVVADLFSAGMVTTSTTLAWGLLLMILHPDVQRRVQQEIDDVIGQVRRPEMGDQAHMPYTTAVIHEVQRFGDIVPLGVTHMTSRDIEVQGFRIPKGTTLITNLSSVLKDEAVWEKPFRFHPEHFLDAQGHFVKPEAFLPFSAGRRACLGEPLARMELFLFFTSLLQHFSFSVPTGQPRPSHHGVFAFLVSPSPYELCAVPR
Sequence of Voltage-gated inwardly rectifying potassium channel KCNH2 (Homo sapiens) (Q12809 whole entry, looked up): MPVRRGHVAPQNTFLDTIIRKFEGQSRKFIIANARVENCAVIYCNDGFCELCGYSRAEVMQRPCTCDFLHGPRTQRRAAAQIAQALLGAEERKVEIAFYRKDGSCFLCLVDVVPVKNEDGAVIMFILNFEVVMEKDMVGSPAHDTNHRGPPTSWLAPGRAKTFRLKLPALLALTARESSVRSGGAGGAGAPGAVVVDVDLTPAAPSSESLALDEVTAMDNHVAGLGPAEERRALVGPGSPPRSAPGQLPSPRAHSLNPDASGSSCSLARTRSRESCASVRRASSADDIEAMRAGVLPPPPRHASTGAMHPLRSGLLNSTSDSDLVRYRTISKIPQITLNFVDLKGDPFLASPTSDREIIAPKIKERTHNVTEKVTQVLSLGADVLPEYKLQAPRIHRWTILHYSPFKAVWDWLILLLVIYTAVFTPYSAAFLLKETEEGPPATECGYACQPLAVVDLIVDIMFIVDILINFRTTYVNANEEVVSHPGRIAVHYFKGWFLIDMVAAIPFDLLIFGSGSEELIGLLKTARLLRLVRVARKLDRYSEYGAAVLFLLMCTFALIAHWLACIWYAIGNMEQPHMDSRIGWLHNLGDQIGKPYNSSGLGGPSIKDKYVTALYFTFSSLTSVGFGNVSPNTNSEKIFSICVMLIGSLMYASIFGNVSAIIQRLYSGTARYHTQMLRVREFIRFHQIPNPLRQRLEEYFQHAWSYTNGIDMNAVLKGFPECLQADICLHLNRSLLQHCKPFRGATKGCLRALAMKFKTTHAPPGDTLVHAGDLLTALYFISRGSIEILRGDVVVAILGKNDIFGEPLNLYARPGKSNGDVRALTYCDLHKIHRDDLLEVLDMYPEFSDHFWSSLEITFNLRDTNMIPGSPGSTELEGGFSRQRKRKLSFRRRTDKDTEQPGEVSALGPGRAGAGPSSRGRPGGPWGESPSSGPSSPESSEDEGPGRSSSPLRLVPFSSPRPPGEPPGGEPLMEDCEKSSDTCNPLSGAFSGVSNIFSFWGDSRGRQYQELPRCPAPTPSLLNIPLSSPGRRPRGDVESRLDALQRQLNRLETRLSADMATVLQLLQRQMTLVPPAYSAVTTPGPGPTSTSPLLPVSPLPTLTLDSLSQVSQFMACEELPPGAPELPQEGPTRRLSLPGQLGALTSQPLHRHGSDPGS
Sequence of Cytochrome P450 2C9 (Homo sapiens) (P11712 whole entry, looked up): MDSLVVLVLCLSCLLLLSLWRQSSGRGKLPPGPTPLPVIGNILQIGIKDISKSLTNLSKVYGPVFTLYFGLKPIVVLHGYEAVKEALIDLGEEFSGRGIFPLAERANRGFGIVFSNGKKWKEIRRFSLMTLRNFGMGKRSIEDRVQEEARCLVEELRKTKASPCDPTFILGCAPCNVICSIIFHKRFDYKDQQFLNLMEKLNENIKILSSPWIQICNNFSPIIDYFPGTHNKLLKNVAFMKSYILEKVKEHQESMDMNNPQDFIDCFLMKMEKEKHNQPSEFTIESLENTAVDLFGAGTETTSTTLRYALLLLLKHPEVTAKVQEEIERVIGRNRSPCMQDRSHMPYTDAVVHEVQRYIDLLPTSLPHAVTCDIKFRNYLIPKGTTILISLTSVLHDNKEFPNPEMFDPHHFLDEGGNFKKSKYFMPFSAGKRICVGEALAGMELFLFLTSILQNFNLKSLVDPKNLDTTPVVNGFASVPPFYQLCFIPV
Sequence of Cytochrome P450 3A4 (Homo sapiens) (P08684 whole entry, looked up): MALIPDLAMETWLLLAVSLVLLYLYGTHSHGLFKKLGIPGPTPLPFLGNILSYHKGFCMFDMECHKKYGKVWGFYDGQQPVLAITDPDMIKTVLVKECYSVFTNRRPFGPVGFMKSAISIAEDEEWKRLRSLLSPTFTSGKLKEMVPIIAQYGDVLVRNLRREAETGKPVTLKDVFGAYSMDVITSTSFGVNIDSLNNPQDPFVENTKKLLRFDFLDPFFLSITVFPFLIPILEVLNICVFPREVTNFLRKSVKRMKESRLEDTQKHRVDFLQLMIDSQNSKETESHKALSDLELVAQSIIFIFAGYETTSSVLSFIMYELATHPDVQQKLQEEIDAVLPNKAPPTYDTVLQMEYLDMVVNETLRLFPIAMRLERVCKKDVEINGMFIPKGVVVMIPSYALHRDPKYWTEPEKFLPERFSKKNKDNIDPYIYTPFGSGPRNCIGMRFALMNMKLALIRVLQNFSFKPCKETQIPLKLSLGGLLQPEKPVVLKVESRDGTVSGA
Sequence of Cytochrome P450 2C19 (Homo sapiens) (P33261 whole entry, looked up): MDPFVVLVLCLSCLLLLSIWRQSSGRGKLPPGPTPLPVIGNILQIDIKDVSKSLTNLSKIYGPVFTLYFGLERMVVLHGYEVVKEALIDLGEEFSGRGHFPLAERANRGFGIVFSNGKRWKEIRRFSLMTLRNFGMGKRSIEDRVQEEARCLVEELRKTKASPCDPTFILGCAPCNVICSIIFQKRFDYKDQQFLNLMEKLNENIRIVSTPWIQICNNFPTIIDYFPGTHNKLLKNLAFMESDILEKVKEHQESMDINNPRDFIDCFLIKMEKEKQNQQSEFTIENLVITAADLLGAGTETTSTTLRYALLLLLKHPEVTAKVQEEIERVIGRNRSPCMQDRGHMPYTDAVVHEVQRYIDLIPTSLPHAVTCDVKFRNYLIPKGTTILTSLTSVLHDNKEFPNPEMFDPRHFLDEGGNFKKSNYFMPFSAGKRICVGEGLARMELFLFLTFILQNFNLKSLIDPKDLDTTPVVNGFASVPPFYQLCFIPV

Regarding `C[N+](C)(C)CCCCCC[N+](C)(C)C`, the Potency result in experiment [1], in experiment [2], in experiment [3], in experiment [4], in experiment [5] and in experiment [6] was “inactive” in each case.
For `CC1(C)CO[C@@H](CC(=O)O)CN1`, the Potency entry in experiment [1], in experiment [2], in experiment [3], in experiment [4], in experiment [5] and in experiment [6] was “inactive” each time.
With `CC(C)(C)c1ccc(O)c(O)c1`, the Potency in experiment [1] was 23.8 µM (active); in experiment [3], 61.5 µM (active); in experiment [4], 41.1 µM (active). Further, the Potency entry in experiment [2], in experiment [5] and in experiment [6] was “inactive” each time.
With `O=C(O)CNC(=O)c1ccc([N+](=O)[O-])cc1`, the Potency result in experiment [1], in experiment [2], in experiment [3], in experiment [4], in experiment [5] and in experiment [6] was “inactive” in each case.
Consider `O=C1OC(=O)C2CCCCC12` (stereo unspecified), for which the Potency result in experiment [1], in experiment [2], in experiment [3], in experiment [4], in experiment [5] and in experiment [6] was “inactive” in each case.
In the case of `O=c1[nH]c(=O)n([C@H]2C[C@H](O)[C@@H](CO)O2)cc1I`, the Potency result in experiment [1], in experiment [2], in experiment [3], in experiment [4], in experiment [5] and in experiment [6] was “inactive” throughout.
Consider `CCN1CCC[C@H]1CNC(=O)c1cc(S(N)(=O)=O)ccc1OC`, for which the Potency in experiment [1] is 15.5 µM (active). Moreover, the Potency result in experiment [2], in experiment [3], in experiment [4], in experiment [5] and in experiment [6] was “inactive” throughout.
With `OCCCC1CCCCC1`, the Potency result in experiment [1], in experiment [2], in experiment [3], in experiment [4], in experiment [5] and in experiment [6] was “inactive” in each case.
With `CC(C)OC(=O)c1ccccc1`, the Potency result in experiment [1], in experiment [2], in experiment [3], in experiment [4], in experiment [5] and in experiment [6] was “inactive” each time.
With `CCOc1ccc(C(=O)OCCN(CC)CC)cc1`, the values for the Potency in experiment [1] and in experiment [4] were 1.55 µM (active) and 27.5 µM (active), respectively. Also, the Potency entry in experiment [2], in experiment [3], in experiment [5] and in experiment [6] was “inactive” in each case.
With `CC(C)CNCC(C)C`, the Potency entry in experiment [1], in experiment [2], in experiment [3], in experiment [4], in experiment [5] and in experiment [6] was “inactive” throughout.
For `CCO/C([O-])=N/c1c[n+](N2CCOCC2)no1`, the Potency result in experiment [1], in experiment [2], in experiment [3], in experiment [4], in experiment [5] and in experiment [6] was “inactive” each time.
As to `N=C(N)c1ccc2cc(OC(=O)c3ccc(N=C(N)N)cc3)ccc2c1`, the Potency entry in experiment [1], in experiment [2], in experiment [3], in experiment [4], in experiment [5] and in experiment [6] was “inactive” throughout.
For `CCCCCCCCCCCC`, the Potency result in experiment [1], in experiment [2], in experiment [3], in experiment [4], in experiment [5] and in experiment [6] was “inactive” each time.
For the molecule `NC(=O)COCCN1CCN(C(c2ccccc2)c2ccc(Cl)cc2)CC1` (stereo unspecified), the Potency entry in experiment [1], in experiment [2], in experiment [3], in experiment [4] and in experiment [6] was “inactive” each time.
Consider `CC/C=C\CC/C=C/CO`, for which the Potency entry in experiment [1], in experiment [2], in experiment [3], in experiment [5] and in experiment [6] was “inactive” each time.
With `CC(C)(O)C(=O)c1ccccc1`, the Potency entry in experiment [1], in experiment [3], in experiment [5] and in experiment [6] was “inactive” each time. The Potency in experiment [2] was 39.9 µM (active).
For the molecule `CC(=O)CC(C)(C)C1CCCCC1`, the Potency entry in experiment [1], in experiment [2], in experiment [3], in experiment [5] and in experiment [6] was “inactive” throughout.
As to `CC(=O)CC(C)C`, the Potency entry in experiment [1], in experiment [2], in experiment [3], in experiment [5] and in experiment [6] was “inactive” throughout.
Turning to `CC(C)=CCCC(C)CC(=O)O` (stereo unspecified), the Potency entry in experiment [1], in experiment [5] and in experiment [6] was “inactive” throughout. For the same molecule, the Potency in experiment [2] is 35.6 µM (active); in experiment [3], 63.3 µM (active).
Take `CC/C=C\CC/C=C/C(OCC)OCC`: the Potency entry in experiment [1] and in experiment [5] was “inactive” throughout. Also, the Potency was 56.4 µM (active) in experiment [2], 35.6 µM (active) in experiment [3] and 31.7 µM (active) in experiment [6].
As to `CCCN(CCC)CCc1cccc2c1CC(=O)N2`, in experiment [1], the Potency is 0.977 µM (active). For the same molecule, the Potency entry in experiment [2], in experiment [3], in experiment [4] and in experiment [6] was “inactive” each time.
Turning to `CC(C)NCCCC1(C(N)=O)c2ccccc2-c2ccccc21`, the Potency in experiment [1] is 2.45 µM (active). Moreover, the Potency entry in experiment [2], in experiment [4] and in experiment [5] was “inactive” in each case.
Regarding `O=C1CC2CC1C1CCCC21` (stereo unspecified), the Potency entry in experiment [1], in experiment [2], in experiment [3], in experiment [5] and in experiment [6] was “inactive” each time.
Take `C=C(C)C(=O)OCCCCCCCC(C)C`: the Potency entry in experiment [1], in experiment [3], in experiment [5] and in experiment [6] was “inactive” each time. Moreover, the Potency in experiment [2] is 71.5 µM (active).
Turning to `C[C@H](NC(CCc1ccccc1)C(=O)O)C(=O)N1CCC[C@H]1C(=O)O` (stereo partly specified), the Potency result in experiment [1], in experiment [2], in experiment [3], in experiment [4] and in experiment [6] was “inactive” each time.
Regarding `COC(=O)c1cc(C(=O)OC)cc(S(=O)(=O)O)c1`, the Potency entry in experiment [1], in experiment [2], in experiment [3], in experiment [5] and in experiment [6] was “inactive” each time.
Consider `CN1N=C(C(N)=O)CCC1=O`, for which the Potency result in experiment [1], in experiment [2], in experiment [3], in experiment [5] and in experiment [6] was “inactive” throughout.
`COC(=O)[C@@H](N)Cc1ccc(O)c(O)c1`: the Potency entry in experiment [1], in experiment [2], in experiment [3], in experiment [5] and in experiment [6] was “inactive” in each case.
Take `O=[N+]([O-])c1ccc(F)cc1F`: the Potency result in experiment [1], in experiment [2], in experiment [3], in experiment [5] and in experiment [6] was “inactive” each time.
With `C=CCCCCCCCCC=O`, the Potency result in experiment [1] and in experiment [5] was “inactive” throughout. For the same molecule, the Potency was 79.6 µM (active) in experiment [2] and 31.7 µM (active) in experiment [3].
Take `CO[C@]12C[C@@H](COC(=O)c3cncc(Br)c3)CN(C)[C@@H]1Cc1cn(C)c3cccc2c13`: the Potency in experiment [1] was 0.0692 µM (active); in experiment [2], 2.45 µM (active); in experiment [5], 1.07 µM (active). In addition, in experiment [3], the Potency result was “inactive”.
